According to PubChem BioAssay (Tox21):
Records with an inconclusive call do not appear. Entries that show only a call come without a potency. A number with no mark means an inactive call. Active and inactive are the calls of the source. Unless noted, calls come from the whole dose curve; as a rule, active = well fitted curve in the direction sought with a large enough effect in the repeat runs; inconclusive = weak or mixed curves; inactive = no such curve, though single readings can be large; an effect the other way counts as inactive or inconclusive.

Key:
[1] = qHTS assay to identify small molecule agonists of the NFkB signaling pathway - cell viability counter screen (AID 1159515; calls by dose curve; note: nearly all actives have a fitted effect of over 55% in size; note: potency is the fitted concentration of half-maximal effect)
Summary of the method: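 Using the same wells as the NFkB reporter read, ME-180 NFkB-bla cells given compounds for 5 hr were assessed for viability via CellTiter-Glo, with luminescence taken after a 30 min room-temperature incubation.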

[2] = qHTS assay to identify small molecule agonists of the endoplasmic reticulum stress response signaling pathway (AID 1159516; active = well fitted activation curve with a large enough effect in the signal ratio in the repeat runs, not every such curve was filed as active; the % refers to the signal ratio)
Summary of the method: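 An ESRE-bla HeLa cell assay: compounds were pin-transferred from DMSO onto overnight-plated cells and left 5 hr at 37 C. Substrate was then loaded for 2 hr at room temperature before reading fluorescence at 460 nm and 530 nm.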

[3] = qHTS assay to identify small molecule agonists of the endoplasmic reticulum stress response signaling pathway - cell viability counter screen (AID 1159517; calls by dose curve;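 note: HeLa cells carrying an ER stress response element beta-lactamase reporter; series mostly up to about 61 µM; nearly all actives have a fitted effect of over 50% in size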)
Summary of the method: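 Cells, HeLa ESRE-bla; density, 1,500/well; dosing, 5 hr at 37 C, 5% CO2; readout, CellTiter-Glo luminescence after 30 min RT.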

[4] = qHTS assay to identify small molecule antagonists of the retinoid-related orphan receptor gamma (ROR-gamma) signaling pathway - cell viability counter screen (AID 1159520); note: nearly all actives have a fitted effect of over 50% in size; note: potency is the fitted concentration of half-maximal effect
Summary of the method: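 Cytotoxicity was read from cellular ATP (CellTiter-Glo luminescence) after 16 hr at 37 C with 1 uM doxycycline induction. The inducer was added 2 hr after compound transfer to Tet-on ROR gamma CHO cells.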

[5] = target: Nuclear receptor ROR-gamma (Homo sapiens) (UniProt P51449); test: qHTS assay to identify small molecule antagonists of the retinoid-related orphan receptor gamma (ROR-gamma) signaling pathway (AID 1159521; note: nearly all actives have a fitted effect of over 50% in size; note: potency is the fitted concentration of half-maximal effect)
Summary of the method: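 Tet-on ROR-gamma CHO cells with ROR response element-luciferase reporter; compounds added 2 hr before 1 uM doxycycline induction, then 16 hr at 37 C. Antagonism scored as decreased ONE-Glo luminescence.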

[6] = qHTS assay to identify small molecule agonists of the AP-1 signaling pathway - cell viability counter screen (AID 1159525; calls by dose curve; note: nearly all actives have a fitted effect of over 55% in size; note: potency is the fitted concentration of half-maximal effect)
Summary of the method: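 Luminescent ATP readout (Cell Titer Glo, 30 min RT), normalised to DMSO and tetra n-octyl ammonium bromide controls. Cells were ME-180 AP-1-bla in 0.5% dialyzed FBS Opti-MEM, with a 5 h, 37 °C compound exposure.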

[7] = target: Retinoic acid receptor RXR-alpha (Homo sapiens) (UniProt P19793); test: qHTS assay to identify small molecule agonists of the RXR signaling pathway (AID 1159527; calls by dose curve; note: nearly all actives have a fitted effect of over 35% in size)
Summary of the method: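 GeneBLAzer RXR-alpha-UAS-bla HEK 293T cells in 2% charcoal-stripped FBS medium were exposed to compounds for 16 hr at 37 C in agonist mode. Beta-lactamase reporter read as 460/530 nm FRET ratio after 2 hr substrate loading.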

[8] = qHTS assay to identify small molecule antagonists of the retinoid acid receptor (RAR) signaling pathway - cell viability counter screen (AID 1159551); note: nearly all actives have a fitted effect of over 35% in size
Summary of the method: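 Retinol-stimulated (1 uM final) C3RL4 cells, compound 6 h, 37 C; readout CellTiter-Glo luminescence (ATP) after 30 min RT incubation.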

[9] = qHTS assay to identify small molecule antagonists of the retinoic acid receptor (RAR) signaling pathway (AID 1159552; note: nearly all actives have a fitted effect of over 50% in size; note: potency is the fitted concentration of half-maximal effect)
Summary of the method: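 Retinol signaling pathway inhibitors screened in C3RL4 RARE-luciferase reporter cells seeded overnight at 37 C, then compounds added with 1 uM (final) retinol as pathway substrate. After 6 hr at 37 C, luciferase luminescence read after 30 min at room temperature.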

[10] = qHTS assay to identify small molecule agonists of the retinoic acid receptor (RAR) signaling pathway (AID 1159553); note: potency is the fitted concentration of half-maximal effect
Summary of the method: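 Reporter readout comes from luciferase under RARE control in C3RL4 cells; compound exposure lasts 6 hr at 37 C in 5% CO2, and luminescence is recorded following a 30 min room-temperature incubation with reagent.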

[11] = qHTS assay to identify small molecule antagonists of the estrogen related receptor (ERR) signaling pathway from Tox21 library - cell viability counter screen (AID 1224834); note: nearly all actives have a fitted effect of over 30% in size; note: potency is the fitted concentration of half-maximal effect
Summary of the method: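 After 17.5 h of compound exposure at 37 C, ERR cells are incubated with CellTiter-Fluor for 30 min and fluorescence intensity serves as the viability measure.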

[12] = qHTS assay to identify small molecule agonists of the constitutive androstane receptor (CAR) signaling pathway - cell viability counter screen (AID 1224836); note: nearly all actives have a fitted effect of over 45% in size; note: potency is the fitted concentration of half-maximal effect
Summary of the method: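 HepG2 cells stably carrying hCAR and a CYP2B6-2.2kb reporter; 15-concentration compounds plus PK11195 (final 0.75 uM), 23 hr at 37 C/5% CO2. Viability read by CellTiter-Fluor fluorescence.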

[13] = target: Luciferin 4-monooxygenase (Photinus pyralis) (UniProt P08659); test: qHTS assay to identify small molecule inhibitors of firefly luciferase (AID 1224835); note: nearly all actives have a fitted effect of over 25% in size; note: potency is the fitted concentration of half-maximal effect
Summary of the method: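 Inhibition of purified Photinus luciferase is measured by luminescence. Substrate levels (D-luciferin, ATP) sit at their KM values. Each compound is tested in a concentration series.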

[14] = qHTS assay to identify small molecule agonists of the RXR signaling pathway - cell viability counter screen (AID 1159529); note: nearly all actives have a fitted effect of over 50% in size; note: potency is the fitted concentration of half-maximal effect
Summary of the method: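 RXR-alpha-UAS-bla HEK 293T cells in medium with 2% charcoal-stripped FBS were pre-incubated 5 hr, then compound-treated 16 hr at 37 C. Viability was read by CellTiter-Glo luminescence in the same wells as the beta-lactamase assay, with tetraoctyl ammonium bromide as positive control.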

[15] = qHTS assay to identify small molecule antagonists of the estrogen related receptor (ERR) signaling pathway - cell viability counter screen (AID 1224818); note: series mostly up to about 46 µM
Summary of the method: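 After a 6 h pre-incubation, ERR cells were dosed by pin tool with compounds, positive/negative controls or DMSO alone. Following 17.5 h at 37 C and 30 min with CellTiter-Fluor, fluorescence was recorded.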

[16] = qHTS assay to identify small molecule antagonists of the estrogen related receptor (ERR) signaling pathway (AID 1224819)
Summary of the method: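 Luminescence readout (One-Glo, 30 min, RT) of ERR cell line after 18 h compound exposure at 37 C; cells seeded 2,000/well, pre-incubated 6 h, compounds pinned from DMSO stocks.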

[17] = qHTS assay to identify small molecule agonists of the estrogen related receptor (ERR) signaling pathway (AID 1224820)
Summary of the method: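 ERR reporter cells (NTP line) plated 2,000/well, incubated 6 h at 37 C/5% CO2, then pinned with compounds in DMSO and held 18 h at 37 C. One-Glo added; luminescence read after 30 min at room temperature.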

[18] = system: estrogen-related receptor alpha (ERRalpha) with PGC-1alpha coactivator, human; test: qHTS assay to identify small molecule antagonists of the estrogen related receptor signaling pathway with the pleiotropic PPARgamma coactivator (PGC) (AID 1224821; calls by dose curve)
Summary of the method: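 Cells engineered for PGC/ERR signalling (line from NTP) were plated 6 h at 37 C/5% CO2, then exposed to DMSO-dissolved compound for 18 h at 37 C. Luciferase activity was read by One-Glo luminescence after 30 min at room temperature.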

[19] = qHTS assay to identify small molecule agonists of the estrogen related receptor signaling pathway with the pleiotropic PPARgamma coactivator (PGC) (AID 1224823)
Summary of the method: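 PGC/ERR reporter cells were seeded, rested 6 h at 37 C/5% CO2, then exposed to compounds in DMSO by pin transfer for 18 h at 37 C. Luciferase activity was read as luminescence after One-Glo reagent and 30 min at room temperature.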

Sequence of Retinoic acid receptor RXR-alpha (Homo sapiens) (P19793 whole entry, looked up): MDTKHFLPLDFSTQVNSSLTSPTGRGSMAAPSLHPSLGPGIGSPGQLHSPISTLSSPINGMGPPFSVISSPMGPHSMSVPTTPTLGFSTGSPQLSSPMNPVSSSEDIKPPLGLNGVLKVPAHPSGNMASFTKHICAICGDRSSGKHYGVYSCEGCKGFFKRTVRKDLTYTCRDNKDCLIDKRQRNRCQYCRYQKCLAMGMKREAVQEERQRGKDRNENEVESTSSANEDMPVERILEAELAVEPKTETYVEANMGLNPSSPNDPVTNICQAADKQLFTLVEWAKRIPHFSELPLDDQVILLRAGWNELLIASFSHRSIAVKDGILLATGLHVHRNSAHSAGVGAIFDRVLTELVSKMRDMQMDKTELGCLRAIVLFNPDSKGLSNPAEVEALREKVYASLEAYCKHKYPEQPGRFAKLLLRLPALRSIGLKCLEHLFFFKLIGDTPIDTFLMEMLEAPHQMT
Sequence of Luciferin 4-monooxygenase (Photinus pyralis) (P08659 whole entry, looked up): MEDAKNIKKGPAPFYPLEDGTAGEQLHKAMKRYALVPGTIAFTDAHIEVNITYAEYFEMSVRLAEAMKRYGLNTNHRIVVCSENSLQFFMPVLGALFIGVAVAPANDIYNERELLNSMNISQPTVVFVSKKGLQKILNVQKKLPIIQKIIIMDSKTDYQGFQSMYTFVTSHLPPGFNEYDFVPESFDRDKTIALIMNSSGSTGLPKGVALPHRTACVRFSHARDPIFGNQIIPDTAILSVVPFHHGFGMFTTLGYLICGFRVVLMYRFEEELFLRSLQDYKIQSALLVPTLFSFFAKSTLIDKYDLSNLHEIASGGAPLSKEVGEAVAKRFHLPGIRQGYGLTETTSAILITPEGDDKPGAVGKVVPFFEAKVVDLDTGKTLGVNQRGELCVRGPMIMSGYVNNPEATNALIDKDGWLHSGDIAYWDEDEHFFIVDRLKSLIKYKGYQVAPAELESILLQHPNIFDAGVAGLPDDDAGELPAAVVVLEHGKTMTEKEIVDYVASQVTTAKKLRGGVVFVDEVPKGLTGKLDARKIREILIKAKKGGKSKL

SMILES	Potency [1]	Potency [2]	outcome [3]	Potency [4]	Potency [5]	Potency [6]	Potency [7]	Potency [8]	Potency [9]	Potency [10]	Potency [11]	Potency [12]	Potency [13]	Potency [14]	outcome [15]	outcome [16]	outcome [17]	outcome [18]	outcome [19]
N#Cc1cc2ccccc2c2ccccc12	inactive	inactive	inactive	inactive	inactive	inactive	inactive	inactive	inactive	inactive	inactive	inactive	–	–	–	–	–	–	–
CCCCCCOC(=O)CCC	inactive	inactive	inactive	inactive	inactive	inactive	inactive	inactive	inactive	inactive	inactive	inactive	inactive	–	–	–	–	–	–
CC1CCc2cc(F)cc3c(=O)c(C(=O)O)cn1c23 (stereo not given)	inactive	inactive	inactive	inactive	inactive	inactive	–	inactive	inactive	inactive	inactive	–	inactive	inactive	–	–	–	–	–
CC(=O)CC(=O)c1ccccc1	inactive	inactive	inactive	inactive	6.9 µM (active)	inactive	–	–	–	inactive	inactive	–	inactive	–	–	–	–	–	–
NC(N)=NN=C(/C=C/c1ccc([N+](=O)[O-])o1)/C=C/c1ccc([N+](=O)[O-])o1	13.4 µM (active)	inactive	inactive	2.11 µM (active)	7.5 µM (active)	21.3 µM (active)	–	–	7.5 µM (active)	2.11 µM (active)	2.98 µM (active)	3.35 µM (active)	27.5 µM (active)	8.49 µM (active)	–	–	–	–	–
CN(C)CCCOc1nn(Cc2ccccc2)c2ccccc12	inactive	inactive	inactive	inactive	inactive	inactive	inactive	inactive	–	–	–	–	inactive	–	–	–	–	–	–
NC(N)=N/N=C/c1c(Cl)cccc1Cl	inactive	inactive	inactive	inactive	inactive	inactive	–	–	inactive	inactive	–	23.7 µM (active)	inactive	inactive	inactive	inactive	inactive	inactive	inactive
Cc1cc(CC(=O)O)c(C)n1-c1ccc(Cl)cc1	inactive	inactive	inactive	inactive	inactive	inactive	–	inactive	inactive	inactive	–	inactive	inactive	–	–	–	–	–	–
CC[C@]12CCCN3CCc4c(n(c5ccccc45)C(=O)C1)[C@@H]32	inactive	inactive	inactive	inactive	inactive	inactive	inactive	inactive	–	inactive	9.44 µM (active)	–	inactive	–	–	–	–	–	–
